Laboratory results reported in PubChem BioAssay (NCATS).
Records with an inconclusive call do not appear. Activity calls are given as the source filed them. The call rests on the fitted dose curve; in most records, active means well fitted curve in the direction sought with a large enough effect; inconclusive means small, poorly fitted or top-dose-only effect, or another doubt; inactive means no such curve, though single readings can be large; an effect the other way counts as inactive or inconclusive.

How the values were obtained:
[1] = qHTS to identify inhibitors of the type 1 interferon - major histocompatibility complex class I in skeletal muscle: primary screen against the NCATS Pharmaceutical Collection (AID 1347407);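 further: luminescence of HiBiT knocked into endogenous HLA-B as interferon-induced MHC class I level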
In short: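 Luminescence from HiBiT-tagged endogenous HLA-B*08:01 served as the read-out of IFN-beta-induced MHC class I in CRISPR-engineered C25cl48 myoblasts. Cells received 4 ng/ml IFN-beta plus compound (high final 46 uM, […]) for 24 h.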

[2] = molecular target: Protein phosphatase 1D (Homo sapiens) (UniProt O15297); assay: RapidFire Mass Spectrometry qHTS Assay for Modulators of WT P53-Induced Phosphatase 1 (WIP1) (AID 1347424);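 further: amount of dephosphorylated VEPPL-S-QETFS peptide product formed by WIP1; series mostly up to about 63 µM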
Sequence of Protein phosphatase 1D (Homo sapiens) (O15297 whole entry, looked up): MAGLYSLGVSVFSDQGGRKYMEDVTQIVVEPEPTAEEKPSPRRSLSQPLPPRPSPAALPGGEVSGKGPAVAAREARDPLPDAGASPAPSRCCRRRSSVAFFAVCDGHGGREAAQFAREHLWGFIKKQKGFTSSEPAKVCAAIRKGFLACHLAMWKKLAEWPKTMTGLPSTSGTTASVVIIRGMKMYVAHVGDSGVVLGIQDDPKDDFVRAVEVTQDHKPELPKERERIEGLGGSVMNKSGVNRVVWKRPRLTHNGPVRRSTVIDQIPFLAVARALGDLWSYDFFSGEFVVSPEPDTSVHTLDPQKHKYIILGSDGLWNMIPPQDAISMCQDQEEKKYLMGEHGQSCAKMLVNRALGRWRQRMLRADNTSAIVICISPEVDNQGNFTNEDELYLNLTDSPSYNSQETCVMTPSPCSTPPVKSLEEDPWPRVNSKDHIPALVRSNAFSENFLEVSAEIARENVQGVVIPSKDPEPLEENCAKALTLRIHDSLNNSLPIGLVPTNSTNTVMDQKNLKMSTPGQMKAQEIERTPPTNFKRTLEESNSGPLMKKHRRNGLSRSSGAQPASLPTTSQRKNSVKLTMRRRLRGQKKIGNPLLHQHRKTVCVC
In short: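 WIP1 (10 nM final) was preincubated 1 h at room temperature with compounds in Tris-HCl pH 7.5, 30 mM MgCl2, TCEP, EGTA, BSA; 2 uM VEPPL-pS-QETFS phosphopeptide was added for 5 min, quenched with formic acid, and dephosphorylated product quantified by RapidFire MS.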

[3] = molecular target: Protein phosphatase 1D (Homo sapiens) (UniProt O15297); assay: Rhodamine-PBP qHTS Assay for Modulators of WT P53-Induced Phosphatase 1 (WIP1) (AID 1347425)
In short: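 The read-out is the change in Rhodamine-PBP fluorescence (f1 - f0, ex 525/em 598 nm) as Pi is released, read each minute for 11 min. Final reaction: 5 nM WIP1, 10 uM phosphopeptide VEPPL-pS-QETFS, 10 uM Rh-PBP, 50 mM Tris-HCl pH 7.5, 30 mM MgCl2. Compound was preincubated with enzyme for 1 hour at room temperature.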

[4] = Primary qHTS for inhibitors of La Crosse Virus (LACV) - induced cell death in SH-SY5Y cells (AID 1508616);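 further: top concentration of the series differs between compounds; higher means more rescue of cells from virus-induced death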
In short: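 Readout was luminescence from ATPLite 1step added after a 6-day LACV infection (0.01 MOI) of SH-SY5Y cells that had received pin-transferred compound 24 hr after seeding.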

Measured: Potency

CN1CCC[C@@H]1CCO[C@](C)(c1ccccc1)c1ccc(Cl)cc1
inactive: [1] | [2] | [3]

COc1cc(C(=O)N2CCCCCCC2)cc(OC)c1OC
inactive: all assays above

COP(=O)(OC)OC(c1ccc(Cl)cc1)P(=O)(OC)OC (centres undefined)
inactive: all assays above

CCCCCCCCOc1ccc(C(=O)c2ccccc2)c(O)c1
inactive: all assays above

C[C@@H](O)[C@H]1C(=O)N2C(C(=O)O)=C([C@H]3CCCO3)S[C@H]12
inactive: all assays above

Nc1nc(N)c(-c2ccccc2)s1
inactive: all assays above

COc1cc(C(=S)N2CCOCC2)ccc1O
inactive: all assays above

FC1(F)C(F)(F)C(F)(F)C2(F)C(F)(F)C(F)(F)C(F)(F)C(F)(F)C2(F)C1(F)F (centres undefined)
inactive: all assays above

NCCNC(=O)c1ccc(Cl)cn1
inactive: all assays above

CCCc1ncc(C[n+]2ccccc2C)c(N)n1
inactive: all assays above

O=C(O)c1ccc(S(=O)(=O)N(Cl)Cl)cc1
inactive: all assays above

O=C(Oc1cccc2cccnc12)c1ccccc1
inactive: all assays above

CCCCNC(=O)NS(=O)(=O)c1ccc(N)cc1
inactive: all assays above

CC(C)(Cc1c[nH]c2ccccc12)NCC(O)COc1ccccc1C#N (centres undefined)
inactive: all assays above

CCN(CC)CCOC(=O)C1(c2ccccc2)CCCC1
inactive: all assays above

CC(C)[C@@H]1CC[C@@H](C)CC1=O
inactive: all assays above

CCOC(=O)C(C#N)=C(c1ccccc1)c1ccccc1
inactive: all assays above

CCCCc1cc2ccccc2c(OCCN(C)C)n1
inactive: all assays above

O=C(CN1CCN(Cc2ccc3c(c2)OCO3)CC1)N1c2ccccc2Sc2ccccc21
inactive: all assays above

Cc1ncc(CO)c(C=O)c1O
inactive: all assays above

C=CCN1CCc2nc(N)sc2CC1
inactive: all assays above

Cc1cn([C@H]2C[C@H](F)[C@@H](CO)O2)c(=O)[nH]c1=O
inactive: all assays above

Cl/C(=C\n1cncn1)c1ccc(Cl)cc1Cl
inactive: all assays above

CN(C)CCC[C@@]1(c2ccc(F)cc2)OCc2cc(C#N)ccc21
inactive: all assays above

CCCCCCCC/C=C\CCCCCCCCN
inactive: all assays above

O=C1OC(CN2CCOCC2)CN1/N=C/c1ccc([N+](=O)[O-])o1 (centres undefined)
inactive: all assays above

O=C(O)P(=O)(O)O
inactive: all assays above

COc1ccc(-c2cc(C(F)F)nn2-c2ccc(S(N)(=O)=O)cc2)cc1F
inactive: all assays above

CN1CCN(C2=Nc3ccccc3Sc3ccc(Cl)cc32)CC1
inactive: all assays above

N/C(=N\N=C\c1ccc(Cl)cc1)N/N=C/c1ccc(Cl)cc1
inactive: all assays above

CCN(CC)CCNC(=O)c1cc(Br)c(N)cc1OC
inactive: all assays above

CCOc1cc(OCC)c(C(=O)CCC(=O)O)cc1OCC
inactive: all assays above

Nc1ccc(S(=O)(=O)NCc2ccccc2)cc1
inactive: all assays above

C/C=C/C=N/NC(=O)c1ccncc1
inactive: all assays above

CC(=O)NO
inactive: all assays above
